Holding throughout (design): species or system human, MV4-11 + K-562 + COLO205 + SK-N-BE2 + OVCAR-8
For one experiment, the system named is CDK16. The conditions noted are these: read-out: apparent Kd, n = 1.
For the next experiment, the system named is MAPK10. The conditions noted are these: read-out: apparent Kd, n = 1.
The next experiment has as its system MAPK9. The conditions noted are these: read-out: apparent Kd, n = 1.
In the next experiment the test system is MARK3. The conditions noted are these: read-out: apparent Kd, n = 1.
For a further experiment, the system named is STK4. The note with it: read-out: apparent Kd, n = 1.
For the next experiment, the system named is CHEK1. The conditions noted are these: read-out: apparent Kd; compound concentrations:100 nM and 1000 nM (sheet 'Samples'); n = 1.
The next experiment has as its system PRKAG2. The conditions noted are these: read-out: apparent Kd, n = 1.
For another experiment, the system named is AURKA. The note with it: read-out: apparent Kd; compound concentrations:100 nM and 1000 nM (sheet 'Samples'); n = 1.
The test system of a further experiment is CAMKK2. The conditions noted are these: read-out: apparent Kd, compound concentrations: 100 nM and 1000 nM (sheet 'Samples'), n = 1.
The subject of the next experiment is PRKACA. The note with it: read-out: apparent Kd; compound concentrations: 100 nM and 1000 nM (sheet 'Samples'), CATDS: 5.4700328593155198E-2; n = 1.
For another experiment, the system named is PRKACB. The note with it: read-out: apparent Kd, compound concentrations: 100 nM and 1000 nM (sheet 'Samples'), n = 1.
A further experiment concerns BCR. The note with it: read-out: apparent Kd; compound concentrations: 100 nM and 1000 nM (sheet 'Samples'), CATDS: 2.3215110623404499E-2; n = 1.
The subject of another experiment is EPHA4. The note with it: read-out: apparent Kd; compound concentrations: 100 nM and 1000 nM (sheet 'Samples'), CATDS: 2.0796665862367499E-2; n = 1.
The test system of a further experiment is EPHA5. The note with it: read-out: apparent Kd; compound concentrations: 100 nM and 1000 nM (sheet 'Samples'), CATDS: 2.9701717682633799E-2; n = 1.
For a further experiment, the system named is EPHB2. The note with it: read-out: apparent Kd; compound concentrations: 100 nM and 1000 nM (sheet 'Samples'), CATDS: 2.7488679205580801E-2; n = 1.
The next experiment relates to EPHB4. The note with it: read-out: apparent Kd; compound concentrations: 100 nM and 1000 nM (sheet 'Samples'), CATDS: 3.5368678995808499E-2; n = 1.
A further experiment relates to TNK1. The note with it: read-out: apparent Kd; compound concentrations: 100 nM and 1000 nM (sheet 'Samples'), CATDS: 3.75321125845825E-2; n = 1.
A further experiment has as its system TNK2. The note with it: read-out: apparent Kd, n = 1.
Setting [1] is: compound concentrations:100 nM and 1000 nM (sheet 'Samples').

For ten molecules, potency estimated from few doses results are on record in publication PMC11062922 (Nature Chemical Biology, 2023).

Read-outs that look alike come from different tables or passages of the source.

`CN(C)CC(O)COc1ccc(Nc2nccc(-c3cnn4nc(N5CCOCC5)ccc34)n2)cc1` (stereo not drawn) [GW767488X]: the figures for the potency estimated from few doses with CDK16 (setting [1]), with MAPK10 (setting [1]) and with MAPK9 (setting [1]) were 262 nM, 107 nM and 134 nM, respectively.
For `COc1cc[nH]c1/C=C1\C(=O)Nc2ccc(F)c(C#CC3(O)CCNCC3)c21.Cl` [RO0282986-001], the potency estimated from few doses in the experiment with CDK16 (compound concentrations: 100 nM and 1000 nM (sheet 'Samples'), CATDS: 3.6317667749827198E-2) was 71.4 nM; in the experiment with MAPK10 (compound concentrations: 100 nM and 1000 nM (sheet 'Samples'), CATDS: 9.5486825617733494E-3), 1600 nM; in the experiment on MAPK9 (compound concentrations: 100 nM and 1000 nM (sheet 'Samples'), CATDS: 1.5639148944551099E-2), 359 nM; in the experiment with MARK3 (compound concentrations: 100 nM and 1000 nM (sheet 'Samples'), CATDS: 1.4968914388982501E-2) it was 398 nM; in the experiment with STK4 (compound concentrations: 100 nM and 1000 nM (sheet 'Samples'), CATDS: 1.59534503193824E-2) it was 343 nM.
Consider `O=C(O)C(F)(F)F.O=c1[nH]ccc2nc(N[C@@H]3CCNC3)nc(Nc3cc(Cl)cc(Cl)c3)c12` [GSK2188764A], for which the potency estimated from few doses is 711 nM with CHEK1, 153 nM in the experiment with MARK3 (setting [1]), 632 nM in the experiment with PRKAG2 (setting [1]) and 913 nM in the experiment on STK4 (setting [1]).
As for `CC(C)Oc1ccc2c(-c3ccnc(Nc4ccc(N5CCN(C)CC5)cc4)n3)cnn2n1` [GW696155X], the potency estimated from few doses is 602 nM in the experiment with AURKA, 1910 nM in the experiment with CDK16 (setting [1]), 1250 nM in the experiment on MAPK10 (setting [1]) and 1010 nM with MAPK9 (setting [1]).
As for `CNCC#Cc1c(F)ccc2c1/C(=C/c1[nH]ccc1OC)C(=O)N2.Cl` [RO0281601-001], the potency estimated from few doses with CDK16 (compound concentrations: 100 nM and 1000 nM (sheet 'Samples'), CATDS: 5.4243920353091599E-2) is 173 nM; in the experiment with MAPK9 (compound concentrations: 100 nM and 1000 nM (sheet 'Samples'), CATDS: 2.4377657095079101E-2), 1310 nM; in the experiment on MARK3 (compound concentrations: 100 nM and 1000 nM (sheet 'Samples'), CATDS: 2.1082964771659999E-2), 2280 nM.
As for `Cl.Cl.NCC(NC(=O)c1cc(-c2ccnc3[nH]ccc23)cs1)c1ccccc1.NCC(NC(=O)c1cc(-c2ccnc3[nH]ccc23)cs1)c1ccccc1` (stereo not drawn) [GSK1229959A], the potency estimated from few doses is 1720 nM with CAMKK2 (CATDS: 1.7349658835090001E-2); 2280 nM in the experiment on CDK16 (compound concentrations: 100 nM and 1000 nM (sheet 'Samples'), CATDS: 1.6665892971292499E-2); 27.5 nM in the experiment on PRKACA; 56 nM in the experiment on PRKACB (CATDS: 4.1114005800974601E-2).
As for `Cl.Cn1c(=O)c(Cc2ccccc2F)cc2cnc(NC3CCOCC3)nc21` [RO3305377-001], the potency estimated from few doses with BCR is 783 nM; with CAMKK2 (CATDS: 1.7496919808973301E-2), 1640 nM; in the experiment with EPHA4 it was 1010 nM; with EPHA5 it was 481 nM; with EPHB2, 555 nM; with EPHB4, 357 nM. In addition, the potency estimated from few doses is 800 nM in the experiment on MAPK10 (compound concentrations: 100 nM and 1000 nM (sheet 'Samples'), CATDS: 2.2981904071827101E-2); 529 nM with MAPK9 (compound concentrations: 100 nM and 1000 nM (sheet 'Samples'), CATDS: 2.8205864879245399E-2); 1370 nM in the experiment on PRKACB (CATDS: 1.8562598651845501E-2); 578 nM in the experiment with PRKAG2 (compound concentrations: 100 nM and 1000 nM (sheet 'Samples'), CATDS: 2.6904980441579199E-2); 325 nM in the experiment on TNK1; 342 nM in the experiment with TNK2 (compound concentrations: 100 nM and 1000 nM (sheet 'Samples'), CATDS: 3.6301330504794102E-2).
Turning to `NS(=O)(=O)c1ccc(N/N=C2\C(=O)Nc3ccc4ncccc4c32)cc1` [GW305178X], the potency estimated from few doses with STK4 (compound concentrations: 100 nM and 1000 nM (sheet 'Samples'), CATDS: 4.4831401788358302E-2) is 1360 nM.
Take `O=C(Nc1n[nH]c2nc(-c3ccccc3O)ccc12)C1CC1` [SB-711880]: the potency estimated from few doses in the experiment on AURKA is 286 nM; in the experiment on CHEK1, 967 nM; in the experiment on MARK3 (setting [1]) it was 1610 nM; in the experiment with STK4 (setting [1]), 345 nM; in the experiment on TNK2 (setting [1]) it was 517 nM.
As to `CN[C@H](C#Cc1c(F)ccc2c1/C(=C/c1[nH]ccc1OC)C(=O)N2)CO.Cl` [RO0283049-001], the potency estimated from few doses was 167 nM in the experiment on CDK16 (compound concentrations: 100 nM and 1000 nM (sheet 'Samples'), CATDS: 4.8469274935302599E-2); 751 nM in the experiment with MAPK10 (compound concentrations: 100 nM and 1000 nM (sheet 'Samples'), CATDS: 2.5716910898498702E-2); 135 nM with MAPK9 (compound concentrations: 100 nM and 1000 nM (sheet 'Samples'), CATDS: 5.4093082413128303E-2); 674 nM in the experiment with STK4 (compound concentrations: 100 nM and 1000 nM (sheet 'Samples'), CATDS: 2.6680938989094499E-2).
